In PubChem BioAssay (Tox21):
Values joined by “and” are separate entries in the source; they are usually repeats but may differ in a detail not shown here. Equal entries are not always repeated. Inconclusive results are not listed. The source holds several records for some structures; these can differ, active in one and inactive in another. Active and inactive are the calls of the source. Unless noted, calls come from the whole dose curve; as a rule, active = well fitted curve in the direction sought with a large enough effect in the repeat runs; inconclusive = weak or mixed curves; inactive = no such curve, though single readings can be large; an effect the other way counts as inactive or inconclusive.

Key:
[1] = qHTS assay to identify small molecule antagonists of the glucocorticoid receptor (GR) signaling pathway - cell viability counter screen (AID 720693); note: nearly all actives have a fitted effect of over 55% in size; note: potency is the fitted concentration of half-maximal effect
[2] = qHTS assay for identifying genotoxic compounds that show differential cytotoxicity against isogenic chicken DT40 cell lines with known DNA damage response pathways - wild type cell line (AID 743012); note: nearly all actives have a fitted effect of over 60% in size; note: potency is the fitted concentration of half-maximal effect
Summary of the method: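 Using parental DT40 (300 cells/well), compounds delivered in DMSO incubate 40 h at 37 C/5% CO2. CellTiter-Glo reagent then stands 30 min at room temperature, and luminescence gives cell viability.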

[3] = qHTS assay for identifying genotoxic compounds that show differential cytotoxicity against isogenic chicken DT40 cell lines with known DNA damage response pathways - Rev3 mutant cell line (AID 743014); note: nearly all actives have a fitted effect of over 55% in size; note: potency is the fitted concentration of half-maximal effect
[4] = qHTS assay for identifying genotoxic compounds that show differential cytotoxicity against isogenic chicken DT40 cell lines with known DNA damage response pathways - Rad54/Ku70 mutant cell line (AID 743015); note: nearly all actives have a fitted effect of over 60% in size; note: potency is the fitted concentration of half-maximal effect
[5] = qHTS assay to identify small molecule antagonists of the androgen receptor (AR) signaling pathway - cell viability counter screen (AID 743033; note: nearly all actives have a fitted effect of over 45% in size; note: potency is the fitted concentration of half-maximal effect)
[6] = target: Androgen receptor (Homo sapiens) (UniProt P10275); test: qHTS assay to identify small molecule agonists of the androgen receptor (AR) signaling pathway using the MDA cell line (AID 743040; note: nearly all actives have a fitted effect of over 20% in size)
Androgen receptor (Homo sapiens), sequence (P10275 whole entry, looked up): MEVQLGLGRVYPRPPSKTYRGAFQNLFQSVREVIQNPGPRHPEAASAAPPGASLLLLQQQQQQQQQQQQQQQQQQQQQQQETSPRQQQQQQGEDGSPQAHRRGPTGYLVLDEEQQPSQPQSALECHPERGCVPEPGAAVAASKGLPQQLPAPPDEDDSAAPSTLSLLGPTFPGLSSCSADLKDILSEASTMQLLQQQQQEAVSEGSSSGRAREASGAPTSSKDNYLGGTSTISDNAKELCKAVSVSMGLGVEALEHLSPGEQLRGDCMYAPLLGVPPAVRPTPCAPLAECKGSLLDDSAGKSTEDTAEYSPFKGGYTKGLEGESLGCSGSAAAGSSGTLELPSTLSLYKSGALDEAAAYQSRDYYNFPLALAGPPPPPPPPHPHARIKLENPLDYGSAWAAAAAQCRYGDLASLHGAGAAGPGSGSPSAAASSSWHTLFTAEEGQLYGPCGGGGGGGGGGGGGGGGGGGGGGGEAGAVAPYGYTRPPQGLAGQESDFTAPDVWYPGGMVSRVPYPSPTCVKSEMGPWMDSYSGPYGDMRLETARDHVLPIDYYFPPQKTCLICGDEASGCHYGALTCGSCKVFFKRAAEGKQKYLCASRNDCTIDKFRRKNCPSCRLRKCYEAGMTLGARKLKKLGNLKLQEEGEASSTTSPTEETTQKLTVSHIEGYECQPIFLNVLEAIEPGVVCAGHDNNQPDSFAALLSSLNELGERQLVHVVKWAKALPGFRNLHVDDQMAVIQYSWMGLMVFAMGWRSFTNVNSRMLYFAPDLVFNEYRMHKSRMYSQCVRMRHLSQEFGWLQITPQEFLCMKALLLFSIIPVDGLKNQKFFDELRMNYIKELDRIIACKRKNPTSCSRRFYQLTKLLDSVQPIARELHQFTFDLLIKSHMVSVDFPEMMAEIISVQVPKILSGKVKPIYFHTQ
Summary of the method: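 MDA-kb2 breast carcinoma cells stably carrying an MMTV-driven luciferase reporter (AR- and GR-responsive) were seeded and held 5 h at 37C, 0% CO2, then exposed to compounds in DMSO for 16 h. Luminescence was read 30 min after ONE-Glo addition.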

[7] = target: Androgen receptor (Homo sapiens) (UniProt P10275); test: qHTS assay to identify small molecule antagonists of the androgen receptor (AR) signaling pathway using the MDA cell line (AID 743042; note: nearly all actives have a fitted effect of over 55% in size; note: potency is the fitted concentration of half-maximal effect)
Summary of the method: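 MDA-kb2 cells (human breast carcinoma, stably carrying an MMTV-luciferase reporter responsive to AR and GR) were plated at 3,000 cells/well and preincubated 5 hr at 37C, then given compound plus R1881 agonist for 16 h. ONE-Glo luminescence was read.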

[8] = qHTS assay to identify small molecule antagonists of the thyroid receptor (TR) signaling pathway - cell viability counter screen (AID 743064); note: nearly all actives have a fitted effect of over 50% in size; note: potency is the fitted concentration of half-maximal effect
Summary of the method: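 In-well cytotoxicity read by CellTiter-Fluor (30 min, 37 C) following 23.5 h exposure of GH3 cells bearing a TRE-luciferase sensor. Compounds were added alongside 1 nM (final) T3 to drive TR transactivation.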

[9] = qHTS assay to identify small molecule antagonists of the thyroid receptor (TR) signaling pathway (AID 743065); note: nearly all actives have a fitted effect of over 55% in size; note: potency is the fitted concentration of half-maximal effect; for activity, negative = inhibition: series mostly up to about 70 µM
Summary of the method: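 GH3.TRE-Luc rat pituitary cells carrying two TR response elements driving luciferase were plated for 4 h, given compound plus 1 nM T3 (final), and incubated 23.5 h at 37 C. ONE-Glo luminescence measured reporter inhibition; CellTiter-Fluor fluorescence tracked cytotoxicity.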

[10] = qHTS assay to identify small molecule antagonists of the estrogen receptor alpha (ER-alpha) signaling pathway - cell viability counter screen (AID 743074; calls by dose curve; note: nearly all actives have a fitted effect of over 45% in size)
[11] = qHTS assay to identify small molecule antagonists of the estrogen receptor alpha (ER-alpha) signaling pathway using the BG1 cell line - cell viability counter screen (AID 743081);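 note: compound given together with 17beta-estradiol as the ER stimulus; series mostly up to about 70 µM; nearly all actives have a fitted effect of over 45% in size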
Aromatase (Homo sapiens) = Aromatase (Homo sapiens) (UniProt P11511); test: qHTS assay to identify aromatase inhibitors (AID 743083); note: nearly all actives have a fitted effect of over 55% in size; note: potency is the fitted concentration of half-maximal effect; for activity, negative = inhibition: series mostly up to about 70 µM
Aromatase (Homo sapiens), sequence (P11511 whole entry, looked up): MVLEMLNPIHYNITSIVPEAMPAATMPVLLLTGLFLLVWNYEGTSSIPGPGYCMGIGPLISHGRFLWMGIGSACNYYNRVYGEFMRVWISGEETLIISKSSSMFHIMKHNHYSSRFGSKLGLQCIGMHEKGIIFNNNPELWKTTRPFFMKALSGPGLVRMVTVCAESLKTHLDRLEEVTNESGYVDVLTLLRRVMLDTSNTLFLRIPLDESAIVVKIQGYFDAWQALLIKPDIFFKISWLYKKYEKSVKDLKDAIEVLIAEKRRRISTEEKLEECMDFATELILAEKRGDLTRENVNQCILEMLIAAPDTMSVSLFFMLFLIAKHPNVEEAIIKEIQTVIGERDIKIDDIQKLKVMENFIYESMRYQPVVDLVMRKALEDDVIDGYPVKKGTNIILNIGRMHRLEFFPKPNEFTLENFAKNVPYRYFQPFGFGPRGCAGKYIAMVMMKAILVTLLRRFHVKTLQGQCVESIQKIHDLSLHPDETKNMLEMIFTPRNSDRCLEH

[12] = qHTS assay to identify small molecule antagonists of the androgen receptor (AR) signaling pathway using the MDA cell line - cell viability counter screen (AID 743041; note: nearly all actives have a fitted effect of over 45% in size)
Summary of the method: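 MDA-kb2 AR-luc human breast carcinoma cells (MMTV-luciferase, AR/GR responsive) were treated with compounds plus R1881 agonist for 16 h at 37 °C. Viability was read as CellTiter-Fluor fluorescence in the same wells as the reporter assay.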

[13] = system: thyroid hormone receptor (rat, GH3 cells); test: qHTS assay to identify small molecule agonists of the thyroid receptor (TR) signaling pathway (AID 743066; calls by dose curve)
[14] = target: Estrogen receptor (Homo sapiens) (UniProt P03372); test: qHTS assay to identify small molecule antagonists of the estrogen receptor alpha (ER-alpha) signaling pathway (AID 743069; active = well fitted curve in the direction sought with a large enough effect in the signal ratio in the repeat runs, not every such curve was filed as active; the % refers to the signal ratio)
Estrogen receptor (Homo sapiens), sequence (P03372 whole entry, looked up): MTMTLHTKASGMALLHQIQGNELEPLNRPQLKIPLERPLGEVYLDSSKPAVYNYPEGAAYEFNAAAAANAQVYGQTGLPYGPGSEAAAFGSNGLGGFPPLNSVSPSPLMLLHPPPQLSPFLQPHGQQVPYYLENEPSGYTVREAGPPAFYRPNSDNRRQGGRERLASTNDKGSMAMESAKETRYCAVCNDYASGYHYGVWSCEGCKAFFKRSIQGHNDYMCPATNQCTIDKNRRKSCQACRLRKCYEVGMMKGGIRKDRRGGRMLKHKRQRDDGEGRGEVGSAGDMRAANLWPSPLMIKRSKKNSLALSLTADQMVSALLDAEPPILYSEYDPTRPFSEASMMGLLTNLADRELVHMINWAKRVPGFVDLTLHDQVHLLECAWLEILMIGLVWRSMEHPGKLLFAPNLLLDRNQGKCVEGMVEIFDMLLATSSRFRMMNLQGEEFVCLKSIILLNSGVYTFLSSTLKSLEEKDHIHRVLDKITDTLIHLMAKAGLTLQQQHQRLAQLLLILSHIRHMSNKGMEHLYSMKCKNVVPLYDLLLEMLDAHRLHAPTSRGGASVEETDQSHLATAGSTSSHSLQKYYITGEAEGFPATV
Summary of the method: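 HEK293 cells stably carrying an ER-alpha-UAS-bla beta-lactamase reporter were pre-cultured overnight in 2% charcoal-stripped FBS medium. Test compounds in DMSO were added together with 17beta-estradiol for 18 hr at 37C. Read-out was fluorescence after 2 hr with LiveBLAzer B/G FRET substrate at room temperature.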

[15] = target: Estrogen receptor (Homo sapiens) (UniProt P03372); test: qHTS assay to identify small molecule agonists of the estrogen receptor alpha (ER-alpha) signaling pathway (AID 743075; calls by dose curve)
[16] = target: Estrogen receptor (Homo sapiens) (UniProt P03372); test: qHTS assay to identify small molecule agonists of the estrogen receptor alpha (ER-alpha) signaling pathway using the BG1 cell line (AID 743079); note: nearly all actives have a fitted effect of over 20% in size; note: potency is the fitted concentration of half-maximal effect
[17] = qHTS assay to identify small molecule antagonists of the estrogen receptor alpha (ER-alpha) signaling pathway using the BG1 cell line (AID 743080; calls by dose curve;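 note: BG1 cells stimulated with 17beta-estradiol alongside compound; series mostly up to about 70 µM; nearly all actives have a fitted effect of over 25% in size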)
Summary of the method: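 Endogenous full-length ER-alpha in BG1-Luc-4E2 cells drives a stably integrated 4×ERE luciferase gene; compounds were tested against 17beta-estradiol over 21.5 h, with luminescence and multiplexed viability fluorescence recorded.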

[18] = qHTS assay to identify aromatase inhibitors - cell viability counter screen (AID 743084)
[19] = target: Androgen receptor (Homo sapiens) (UniProt P10275); test: qHTS assay to identify small molecule agonists of the androgen receptor (AR) signaling pathway (AID 743036; active = well fitted activation curve with a large enough effect in the signal ratio in the repeat runs, with a control signal flat, not every such curve was filed as active; the % refers to the signal ratio)
Summary of the method: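 Activation was read as beta-lactamase FRET signal from LiveBLAzer B/G substrate, added for 2 h at room temperature. Before that, GeneBLAzer AR-UAS-bla GripTite (HEK293) cells had 16 h compound exposure at 37C.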
% is set by controls: 0 for no effect and ±100 for the full control effect.

CNS(=O)(=O)c1cc(C(=O)N2CCC(CCN3C4CCC3CC(n3c(C)nc5ccccc53)C4)(c3cccc(F)c3)CC2)c(Cl)cc1F (stereo not given)
active: Potency [1] 54.9 µM | Potency [2] 3.06 µM | Potency [3] 5.45 µM | Potency [4] 6.11 µM | Potency [5] 15.5 µM | Potency [7] 34.4 µM | Potency [8] 54.5 µM | Potency [9] 48.6 µM | Potency (Aromatase (Homo sapiens)) 68.6 µM
inactive: Potency [6] | Potency [10] | Potency [11]

O=C(Nc1ccc(C(=O)O)c(O)c1)c1ccccc1
inactive: Potency [1] | Potency [2] | Potency [3] | Potency [4] | Potency [5] | Potency [12] | Potency [8] | Potency [9] | Potency [13] | Potency [14] | Potency [10] | Potency [15] | Potency [16] | Potency [17] | Potency [11] | Potency (Aromatase (Homo sapiens)) | Potency [18]

C1=CCC2CC=CC2C1 (stereo not given)
inactive: Potency [1] | Potency [2] | Potency [3] | Potency [4] | Potency [5] | outcome [19] | Potency [6] | Potency [12] | Potency [7] | Potency [8] | Potency [9] | Potency [13] | Potency [10] | Potency [11] | Potency (Aromatase (Homo sapiens)) | Potency [18]

COc1ccc2nc(S(=O)Cc3ncc(C)c(OC)c3C)[nH]c2c1 (stereo not given)
inactive: Potency [1] | Potency [5] | Potency [12] | Potency [8] | Potency [9] | Potency [13] | Potency [14] | Potency [10] | Potency [15] | Potency [16] | Potency [17] | Potency [11] | Potency (Aromatase (Homo sapiens)) | Potency [18]
active: Potency [4] 26.6 µM
21.1 µM (active) and inactive: Potency [2]
26.6 µM (active) and inactive: Potency [3]

O=c1[nH]c2cc(C(F)(F)F)c(N3CCOCC3)cc2n(CP(=O)(O)O)c1=O
inactive: Potency [1] | Potency [2] | Potency [3] | Potency [4] | Potency [5] | Potency [12] | Potency [8] | Potency [9] | Potency [13] | Potency [14] | Potency [10] | Potency [15] | Potency [16] | Potency [17] | Potency [11] | Potency (Aromatase (Homo sapiens)) | Potency [18]

CCCCCCCCCCCCCC(=O)OCC(O)CO (stereo not given)
inactive: Potency [1] | Potency [2] | Potency [5] | outcome [19] | Potency [6] | Potency [12] | Potency [7] | Potency [8] | Potency [13] | Potency [10] | Potency [11] | Potency (Aromatase (Homo sapiens)) | Potency [18]
active: Potency [3] 43.3 µM | Potency [4] 43.3 µM

CN1C(CSCC(F)(F)F)Nc2cc(Cl)c(S(N)(=O)=O)cc2S1(=O)=O (stereo not given)
inactive: Potency [1] | Potency [5] | outcome [19] | Potency [6] | Potency [12] | Potency [7] | Potency [8] | Potency [9] | Potency [13] | Potency [14] | Potency [10] | Potency [15] | Potency [16] | Potency [17] | Potency [11] | Potency (Aromatase (Homo sapiens)) | Potency [18]
active: Potency [2] 11.9 µM | Potency [3] 26.6 µM | Potency [4] 23.7 µM

CC(=O)c1ccc[nH]1
inactive: Potency [1] | Potency [2] | Potency [3] | Potency [4] | Potency [5] | outcome [19] | Potency [6] | Potency [12] | Potency [7] | Potency [9] | Potency [13] | Potency [14] | Potency [10] | Potency [15] | Potency [16] | Potency [17] | Potency [11] | Potency (Aromatase (Homo sapiens)) | Potency [18]

CC(=O)OCC(C)C
inactive: Potency [1] | Potency [2] | Potency [3] | Potency [4] | Potency [5] | outcome [19] | Potency [12] | Potency [7] | Potency [15] | Potency [11] | Potency (Aromatase (Homo sapiens)) | Potency [18]

CCCCCCCCCCCC(=O)OCC(O)CO (stereo not given)
inactive: Potency [1] | Potency [3] | Potency [5] | Potency [12] | Potency [8] | Potency [9] | Potency [13] | Potency [14] | Potency [10] | Potency [15] | Potency [16] | Potency [17] | Potency [11] | Potency (Aromatase (Homo sapiens)) | Potency [18]
inactive and 61.1 µM (active): Potency [2] | Potency [4]

CCC(Cl)CC(Cl)C(Cl)C(Cl)C(Cl)C(C)Cl (stereo not given)
inactive: Potency [1] | Potency [2] | Potency [3] | Potency [4] | Potency [5] | Potency [6] | Potency [12] | Potency [7] | Potency [8] | Potency [9] | activity, negative = inhibition [14] 21.9% [at 15 µM] | activity, negative = cytotoxicity [10] -22.7% [at 15 µM] | activation [15] 3.15% [at 14.9 µM] | Potency [11] | Potency (Aromatase (Homo sapiens)) | Potency [18]
active: Potency [16] 0.594 µM

O=C(O)CCC(=O)c1ccc(-c2ccccc2)cc1
inactive: Potency [1] | Potency [2] | Potency [3] | Potency [4] | Potency [5] | Potency [6] | Potency [12] | Potency [7] | Potency [10] | Potency [11] | Potency (Aromatase (Homo sapiens)) | Potency [18]

CCC(C)(C)C(=O)O
inactive: Potency [1] | Potency [2] | Potency [3] | Potency [4] | Potency [5] | outcome [19] | Potency [12] | Potency [7] | Potency [8] | Potency [9] | Potency [13] | Potency [14] | Potency [10] | Potency [15] | Potency [17] | Potency [11] | Potency (Aromatase (Homo sapiens)) | Potency [18]

BrC(Br)C(Br)Br
inactive: Potency [1] | Potency [2] | Potency [3] | Potency [4] | Potency [5] | outcome [19] | Potency [6] | Potency [12] | Potency [7] | Potency [8] | Potency [9] | Potency [13] | Potency [10] | Potency [15] | Potency [16] | Potency [17] | Potency [11] | Potency (Aromatase (Homo sapiens)) | Potency [18]

O=C1CC[C@@H](C(=O)O)N1
inactive: Potency [1] | Potency [2] | Potency [3] | Potency [4] | Potency [5] | outcome [19] | Potency [6] | Potency [7] | Potency [8] | Potency [9] | Potency [13] | Potency [10] | Potency [11] | Potency (Aromatase (Homo sapiens)) | Potency [18]

CCSC(=O)N(CC)CC
inactive: Potency [1] | Potency [2] | Potency [3] | Potency [4] | Potency [5] | Potency [12] | Potency [8] | Potency [9] | Potency [13] | Potency [14] | Potency [10] | Potency [15] | Potency [16] | Potency [17] | Potency [11] | Potency (Aromatase (Homo sapiens)) | Potency [18]
